Results reported in PubChem BioAssay AID485270 (The Scripps Research Institute Molecular Screening Center, 2010).
In all, about 330,000 compounds went through this assay and about 5,800 (1.8%) were called active. No stated cut-off is given here; in the data, active means inhibition mostly above about 38% (no sharp cut-off); inactive means mostly below about 40%. The sample as a whole holds a higher share of actives than the screen did.

target: Orexin/Hypocretin receptor type 1 (Homo sapiens) (UniProt O43613); test: blocks the human orexin 1 receptor (AID 485270); settings: OX1R-expressing cells, FRET antagonist read-out; at 6.6 µM; active compounds read high;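 further: 0% = agonist challenge alone and 100% = reference antagonist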
Sequence (O43613 whole entry, looked up): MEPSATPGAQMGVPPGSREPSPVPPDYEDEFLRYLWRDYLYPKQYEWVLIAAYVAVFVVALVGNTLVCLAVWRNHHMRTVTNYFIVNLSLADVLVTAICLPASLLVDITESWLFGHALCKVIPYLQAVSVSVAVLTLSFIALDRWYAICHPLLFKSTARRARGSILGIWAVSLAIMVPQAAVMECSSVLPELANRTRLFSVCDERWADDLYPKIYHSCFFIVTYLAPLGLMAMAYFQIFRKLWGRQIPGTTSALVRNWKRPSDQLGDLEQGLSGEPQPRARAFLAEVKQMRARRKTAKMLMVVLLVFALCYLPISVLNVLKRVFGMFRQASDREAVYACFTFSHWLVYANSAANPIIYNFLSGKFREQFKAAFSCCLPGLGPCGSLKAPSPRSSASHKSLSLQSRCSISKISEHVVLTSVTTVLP

inhibition, inactive:
COc1ccc(NC(=O)Nc2ccc3c(c2)C(=O)N([C@H](C)CO)C[C@H](C)[C@@H](CN(C)C(=O)Nc2ccc4c(c2)OCO4)O3)cc1 8.87%, Cc1ccc(-c2cccc([C@H]3[C@@H]4C=CC[C@@H](C)[C@@H]4C(=O)N3Cc3ccccc3)c2)cc1 5.7%, O=C(Nc1nnc(-c2ccccc2)o1)c1cccc(S(=O)(=O)N2CCOCC2)c1 13.1%, O=C(O)c1ccc(NS(=O)(=O)c2cccc3nsnc23)cc1 27.3%, O=C(COC(=O)c1cccnc1Cl)NC(=O)NC1CCCCC1 0.57%, CN(CC(=O)Nc1cccc2c1CCCC2)S(=O)(=O)c1ccc(Cl)cc1 3.84%, NS(=O)(=O)c1cccc(NC(=O)COC(=O)c2cc([N+](=O)[O-])ccc2N2CCCC2)c1 14.8%, Cc1onc(NC(=O)c2ccc([N+](=O)[O-])o2)c1Br 33.4%, COc1ccc(C(=O)OCC(=O)c2ccc(C)c(S(=O)(=O)N3CCOCC3)c2)cc1OC 27.8%, CCCSc1ccc([C@H]2N[C@@](Cc3ccccc3)(C(=O)OC)[C@H]3C(=O)N(C)C(=O)[C@@H]23)cc1 8.14%, Cc1ccc(NC(=O)CSc2nnc(CNC(=O)c3ccccc3F)o2)cc1Cl 13.1%, C[C@H](CO)N1C[C@H](C)[C@H](CN(C)C(=O)Nc2ccc(C(F)(F)F)cc2)Oc2c(NC(=O)c3ccncc3)cccc2C1=O 12.5%, COC(=O)Cn1c(O)c(N=NC(=O)OC)c2ccccc21 41.9%, O=C(CCCN1C(=O)c2cccc3cccc(c23)C1=O)N1CCN(Cc2ccc3c(c2)OCO3)CC1 52.3%, Cc1ccc(C)c(NC(=O)COC(=O)c2nn(C)c(=O)c3ccccc23)c1 4.64%, Cc1onc(-c2c(F)cccc2Cl)c1C(=O)OCC(=O)N1C(C)CCCC1C (configuration not stated) 17.2%, Nc1nc(SCC(=O)Nc2ccc(Cl)c([N+](=O)[O-])c2)n[nH]1 0.57%, CCN(C[C@H]1N[C@@](CC)(C(=O)OC)[C@H]2C(=O)N(C)C(=O)[C@@H]12)C(=O)Nc1ccc(F)cc1 -4.34%, COCC(C)n1c(SCc2ccc(C(=O)OC)o2)nc2ccccc2c1=O (configuration not stated) 29.3%, Cc1ccc(-n2c(C)cc(C(=O)CSc3nnc4ccccn34)c2C)cc1 12.3%, Cc1cccc(NS(=O)(=O)c2ccc(C)c(C(=O)NCc3cccnc3)c2)c1 6.94%, O=C(CNC(=O)c1n[nH]c2ccccc12)Nc1cc(Cl)ccc1Cl 11.3%, COc1ccc(-c2cc(C(=O)N(C)Cc3ccccc3)c3ccccc3n2)cc1 1.22%, Cc1ccc2c(c1)C(c1ccccc1)N(C(=O)c1ccc(S(=O)(=O)N3CCOCC3)cc1)CC(=O)N2 (configuration not stated) 7.06%, O=C(CN1C(=O)NC2(CCCCCC2)C1=O)Nc1ccc([N+](=O)[O-])cc1 11.2%, Cc1ccc(N2C(=O)N3[C@@H]4c5ccccc5OC[C@@H]4[C@@H](c4ccccc4)[C@@]3(C)C2=O)cc1 4.13%, O=C(CC1CCCCC1)NCc1ccccc1 7.66%, COc1ccc(NC(=O)C2CCCN(S(=O)(=O)c3cccc4cccnc34)C2)cc1OC (configuration not stated) 22.1%, CCOC(=O)C(C)Oc1cccc2c(=O)n(CC(=O)N3CCc4ccccc43)ccc12 (configuration not stated) 12.2%, COC(=O)N/N=C/c1ccc(/C=N/NC(=O)OC)cc1 48.6%, CC(=O)N1CCCc2cc(S(=O)(=O)N3CCCC(C(=O)NCc4ccc(Cl)cc4)C3)ccc21 (configuration not stated) 10.5%, O=C(COC(=O)c1ccc([N+](=O)[O-])o1)NC12CC3CC(CC(C3)C1)C2 23.2%, CCOc1ccc(N(CC)S(=O)(=O)c2cccc3nsnc23)cc1 21.1%, CCN(C[C@H]1N[C@@](CC)(C(=O)OC)[C@H]2C(=O)N(Cc3ccccc3)C(=O)[C@@H]12)S(=O)(=O)c1ccc(C(F)(F)F)cc1 5.19%, CN(C)/C=C(/C(=O)c1ccc(Cl)c(Cl)c1)c1nnnn1-c1ccccc1 4.6%, CCOC(=O)CSc1nc(C)cc2c1C(=O)OC2 5.73%, CCC(CO)Oc1cc(NC(=O)c2cccc3ccccc23)c2ncn(C(C)C)c2c1 (configuration not stated) 12.5%, CCCCNS(=O)(=O)CCNCc1ccccc1OC 5.19%, Cc1ccc(OCc2cc(C(=O)N(C)CCc3ccccc3)no2)cc1C 27.7%, O=C(Nc1ccccc1)O/N=C1\CCCCC1c1ccc([N+](=O)[O-])cc1[N+](=O)[O-] (configuration not stated) 28.9%, COc1ccc(/C=C/C(=O)Nc2ccc(C34CC5CC(CC(O)(C5)C3)C4)cc2)cc1OC 18.9%, COc1ccc(NS(=O)(=O)c2ccc(C(=O)Nc3c(C)n(C)n(-c4ccccc4)c3=O)cc2)cc1 8.89%, COc1cccc(/C=C2\C=C(c3ccc(C)cc3)OC2=O)c1OC(C)=O -6.31%, CCCN(C(=O)CSc1nnc(N)s1)c1c(N)n(Cc2ccccc2)c(=O)[nH]c1=O 2.18%, O=C(Nc1ccc(Br)cn1)c1ccc([N+](=O)[O-])cc1Cl 13.9%, O=C1COc2ccc(C(=O)COC(=O)CCOc3ccccc3)cc2N1 4.75%

inhibition, active:
O=C(/C=C/c1ccc([N+](=O)[O-])o1)NNC(=O)c1ccc(F)cc1 57.8%, CC(C)(C)c1cc(C(=O)N/N=C/c2ccc([N+](=O)[O-])s2)n[nH]1 56.3%, Cc1ccc(C)c(NS(=O)(=O)c2c(C)[nH]c(C)c2C(=O)N2CCCCC2)c1 49.2%, CSc1ccc(/C=N/NC(=O)c2cccc(Cl)c2)cc1 44.4%, COc1ccc(N(C)C(=O)CCS(=O)(=O)c2cccc3nsnc23)cc1 128%, COc1ccccc1NC(=O)C1CCCN1S(=O)(=O)c1ccc(Cl)cc1 (configuration not stated) 62.4%, O=C(NCc1ccco1)C1CCCN(S(=O)(=O)c2cccc3nonc23)C1 (configuration not stated) 95.8%, CC(NCC(=O)Nc1ccccc1C(=O)NC1CC1)c1ccccc1Cl (configuration not stated) 29.4%, CCN1/C(=C\c2ccc3ccccc3[n+]2CC)Sc2cc(C)ccc21 69.9%, Cc1cc[n+](-c2[nH]c(=O)sc2/C=N/NC(=O)c2ccccc2[O-])cc1C 67.1%, Cc1c(/C=N\NC(=O)c2cc3ccccc3o2)c2ccccc2n1C 89.7%
